# An excerpt weighted towards active compounds, which were near 12% of everything screened.
# Sfp inh: qHTS Assay for Inhibitors of Bacillus subtilis Sfp phosphopantetheinyl transferase (PPTase) | 4'-phosphopantetheinyl transferase ffp (Bacillus subtilis), Q9F4F7 | Biochemical Sfp PPTase activity, qHTS | actives 3.5% (n = 310,000) | Potency, µM, most hits filed as inhibitors | AID 1490, 2009;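 also: the enzyme is Sfp with the accession as filed and its product quenches rhodamine fluorescence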
#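 Fluorescence-quenching assay: 15 nM Sfp-PPTase preincubated 15 min at room temperature with compound, then 5 uM rhodamine-CoA and 12.5 uM BHQ-2-labelled YbbR peptide added. Fluorescence (ex 525/em 598 nm) read at start and after 30 min; difference gives rate.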
# G9a block: qHTS Assay for Inhibitors of Histone Lysine Methyltransferase G9a; Histone-lysine N-methyltransferase EHMT2 (Homo sapiens), Q96KQ7; G9a H3K9 monomethylation, AlphaScreen, 2 h; Potency, µM (titrated, usually from 102 µM), hits mostly inhibitors; actives 8.8% (n = 350,000); AID 504332, 2011; also: nearly all actives have a fitted effect of over 75% in size
# Target sequence (Q96KQ7 913-1193 limits assumed): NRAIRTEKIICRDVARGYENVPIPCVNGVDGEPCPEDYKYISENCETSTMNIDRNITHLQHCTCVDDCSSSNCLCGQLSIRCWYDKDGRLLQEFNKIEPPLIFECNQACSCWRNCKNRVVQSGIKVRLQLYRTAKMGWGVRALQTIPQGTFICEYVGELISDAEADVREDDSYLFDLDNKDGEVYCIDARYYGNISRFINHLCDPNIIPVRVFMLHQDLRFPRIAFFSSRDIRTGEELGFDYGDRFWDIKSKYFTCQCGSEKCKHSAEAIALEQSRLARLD
#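 Enzyme 20 nM + cpd, 15 min RT; add b-H3K9 pep 500 nM / SAM 20 uM; 2 h RT; anti-H3K9me1 Ab 0.5 ug/mL + SA donor / anti-rabbit acceptor beads 20 ug/mL each, 10 min; AlphaScreen read.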
# JMJD2A Tudor inh: qHTS Assay for Inhibitors of JMJD2A-Tudor Domain; AID 504339, 2011; Lysine-specific demethylase 4A (Homo sapiens), O75164; Potency, µM (top dose mostly 114 µM), actives largely listed as inhibitors; AlphaScreen JMJD2A-Tudor / H3K4me3 peptide binding; actives 4.4% (n = 390,000); also: nearly all actives have a fitted effect of over 50% in size
# HP1b chromo inh: HTS for Inhibitors of HP1-beta Chromodomain Interactions with Methylated Histone Tails | Chromobox protein homolog 1 (Homo sapiens), P83916 | AlphaScreen HP1-beta / biotin-H3K9me3 peptide binding | Potency, µM (titrated, usually from 114 µM), most hits filed as inhibitors | actives 0.56% (n = 390,000); also: nearly all actives have a fitted effect of over 70% in size
# Target sequence (P83916 whole entry, looked up): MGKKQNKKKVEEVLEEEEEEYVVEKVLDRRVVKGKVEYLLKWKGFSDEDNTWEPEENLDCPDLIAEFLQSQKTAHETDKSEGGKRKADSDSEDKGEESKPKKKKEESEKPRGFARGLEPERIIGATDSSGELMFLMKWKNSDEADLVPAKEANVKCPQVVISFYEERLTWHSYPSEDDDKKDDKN
#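 HP1-beta protein (50 nM final) preincubated 30 min at room temperature with biotinylated H3(1-18)K9me3 peptide (50 nM) in PBS pH 7.4, 0.01% Tween-20, then compound added for 30 min. AlphaScreen streptavidin donor/nickel chelate acceptor beads (10 ug/mL final), 30 min dark, luminescence read.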
# BAZ2B inh: qHTS Assay for Inhibitors of BAZ2B | AlphaScreen BAZ2B-H3K14Ac peptide displacement | actives 4.4% (n = 360,000) | Bromodomain adjacent to zinc finger domain protein 2B (Homo sapiens), Q9UIF8 | Potency, µM (titrated, usually from 114 µM), most hits filed as inhibitors; also: nearly all actives have a fitted effect of over 60% in size
#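 AlphaScreen displacement of biotin-H3(5-23)K14Ac peptide (50 nM final) from BAZ2B (50 nM final) in PBS pH 7.4, 0.01% Tween-20; complex preformed 30 min RT, then compounds (top 110 uM) 30 min RT, beads 20 min dark.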
# Hits are given with their value; n = inactive; u = inconclusive; x = not tested or not shown; ! = not active in a repeat; [ ] = remark or other dose. Calls follow the shape of the dose curve; as a rule, active = well fitted curve in the direction sought with a large enough effect; inconclusive = small, poorly fitted or top-dose-only effect, or another doubt; inactive = no such curve, though single readings can be large; an effect the other way counts as inactive or inconclusive.
SMILES,Sfp inh,G9a block,JMJD2A Tudor inh,HP1b chromo inh,BAZ2B inh
O=C(/C=C/c1ccccc1O)c1ccccc1,x,x,n,n,x
CCC1CN(CC(=O)NCc2cccc(Br)c2)c2ccccc2S1 (configuration not stated),x,u,n,n,n
CC(/C=C1\SC(=S)N(CC(=O)N2CCN(c3ccccc3)CC2)C1=O)=C\c1ccccc1,n,n,n,n,n
Cc1ccc(-c2ccc(=O)n(CC(=O)Nc3ccc(F)c(Cl)c3)n2)cc1C,x,n,n,n,n
CCC(C)c1ccc(NC(=O)c2ccco2)cc1 (configuration not stated),n,u,n,n,n
Cc1ccc(N2CC(NC(=O)c3cccs3)CC2=O)cc1 (configuration not stated),x,n,n,n,n
CC1CN(CCOc2ccc(Cl)cc2Cl)CC(C)O1 (configuration not stated),n,u,8.9µM,u,n
Cc1ccc2[nH]c(CSc3nnc(NC(=O)c4ccccc4C)s3)cc(=O)c2c1,x,n,n,n,56µM
COCCn1c(-c2ccccc2F)n[nH]c1=S,n,u,35.5µM,n,n
CCN1CCN(S(=O)(=O)c2ccc(OC)cc2)CC1,n,n,n,n,n
CCc1cccc(NC(=O)c2sc3nc4n(c(=O)c3c2C)CCC4)c1,n,n,n,n,n
C/C=C/C=C\C(=O)Nc1cccc(C2=NOC3(C2)C[C@@H](C(N)=O)N(C(=O)c2cc([N+](=O)[O-])cc([N+](=O)[O-])c2C)C3)c1 (some centres not stated),25.1µM,n[12.7 µM],n,n,n
COC(=O)c1cc(C(=O)Nc2nnc(CC(C)(C)C)s2)cc([N+](=O)[O-])c1,u,44.7µM,n,u,n
CCC(C)NC(=O)c1ccc2nc(-c3ccco3)c(-c3ccco3)nc2c1 (configuration not stated),x,x,n,n,x
CN(C(=S)NC(=O)Cc1ccccc1)c1ccccc1,18µM,x,n,n,n
C=C1Cc2c(Cl)cc3[nH]c4c5c3c2[C@@]2(O)[C@@H]1C[C@@H]2C(C)(C)O[C@H]5[C@@H]1CC[C@@]2(O)[C@@]35O[C@@H]3[C@@H](O)[C@@H](C(=O)O)O[C@H]5CC[C@]2(C)[C@@]41C,n,n,x,x,x
CC(C)C[C@@H](CNCC(=O)[C@H](Cc1ccccc1)NC(=O)c1[nH]cnc1C(=O)N[C@@H](C)CN)NC(=O)c1nc[nH]c1C(=O)N[C@@H](CC(=O)O)C(=O)O,x,x,u,n,x
CC1CCN(S(=O)(=O)c2ccc3c(c2)N(CC(=O)NCCN(C)C)C(=O)CO3)CC1,x,n,n,n,n
CN1CC[C@]2(CCN3CCc4c(oc5ccccc45)[C@@H]3C2)N(C)C1=O,x,n,n,n,n
Cc1cc(NS(=O)(=O)c2ccc(NC(=O)/C=C/c3ccc(C)o3)cc2)nc(C)n1,3.5µM,8.9µM,22µM,n,n
c1ccc(C(Nc2cccnc2)c2ccccc2)cc1,x,x,n,n,x
O=C(c1ccccc1O)N(Cc1cccs1)Cc1cccs1,x,x,n,x,x
COc1ccc(C)cc1NC(=O)CCS(=O)(=O)c1cc2c3c(c1)CCN3C(=O)CC2,x,8.9µM,32µM,71µM,n
Cc1ccc(-c2c(C)n([O-])c3c([n+]2=O)CCCC3)cc1,n,n,56.2µM,n,n
CCOC(=O)CC(NC(=O)CCc1c(C)nc2c(c(C)nn2-c2ccc(C)c(C)c2)c1C)c1ccc(C)cc1 (configuration not stated),x,n,n,n,n
SMILES,Sfp inh,G9a block,JMJD2A Tudor inh,HP1b chromo inh,BAZ2B inh
COc1ccc(-n2c(=S)[nH]c3cc(C(=O)NCCCN4CCOCC4)ccc3c2=O)cc1,n,28µM,n,n,n
O=C(N/N=C/c1ccoc1)c1cc(O)cc(O)c1,n,x,25µM,45µM,20µM
COc1ccc(S(=O)(=O)N2CCN(C(=O)CCCN3C(=O)NC4(CCCC4)C3=O)CC2)cc1,x,n[0.501 µM],n,n,n
CCN(CC)CCCNC(=O)c1ccc2c(c1)NC(=O)C(CS(=O)(=O)Cc1ccc(F)cc1Cl)N2 (configuration not stated),x,10µM,n,n,n
CN(C)c1ccc(N/C=C/C(=O)c2ccco2)cc1,56µM,7.1µM,u,n,35µM
O=C(NC1(O)C(=O)c2ccccc2C1=O)c1ccccc1,u,45µM,n,n,n
COc1cccc(OC)c1NC(=O)CN(C)S(=O)(=O)c1ccc2c(c1)OCCO2,n,n,n,n,n
CC(C)n1cc(/C=N/Nc2ccc(C(=O)O)cc2)c2ccccc21,n,44.7µM,n,n,n
O=C(Nc1ccc(F)cc1)c1csc2c1CCCCC2,x,u,n,n,n
CCCCCCCCCn1c2c(c(=N)c3c1CCC3)CCCC2,45µM,n,n,n,n
Cc1nn(Cc2cccc(C(=O)Nc3ccn(Cc4ccccc4F)n3)c2)c(C)c1[N+](=O)[O-],22.4µM,n[12.7 µM],n,n,n
O=C(c1ccc2c(c1)N(Cc1ccc(F)cc1)C(=O)c1ccccc1S2=O)N1CCC(Cc2ccccc2)CC1 (configuration not stated),x,u,n,n,n
O=C(Nc1ccc(N2CCOCC2)cc1Cl)C1CCN(C(=O)OCc2ccccc2)CC1,n,n,u,n,n
O=C(CC1C(=O)NCCN1CC1CCCCC1)NCc1ccccc1Cl (configuration not stated),n,n[12.7 µM],n,n,n
Cc1nc(S/C(=C/c2ccc(-c3ccc(Cl)cc3)o2)C(=O)O)n[nH]1,u,n,n,n,n
COc1ccc(C)cc1NC(=O)C1CCCN(c2ncnc3onc(C)c23)C1 (configuration not stated),x,n,n,n,n
N#Cc1c(N)sc(=S)c2c1CCCC2,32µM,7.1µM,u,u,40µM
C=C1CC[C@@H]2O[C@@]2(C)CC[C@H]2[C@H]1CC2(C)C,n,x,x,x,x
CC1CCN(c2oc(-c3cccs3)nc2S(=O)(=O)c2ccc(Cl)cc2)CC1,x,7.9µM,u,u,u
CCN(CC)c1ccc(CN2CCC(C(=O)NCc3ccc(C)cc3)CC2)cc1,n,x,20µM,u,n
O=C1CNC(=S)N1CCc1ccc(O)c(O)c1,45µM,10µM,u,n,n
COc1ccc(/C=C/C(=O)NC(=S)NNC(=O)c2cccs2)cc1OC,n,u,n,n,n
CCCS(=O)(=O)c1c(S(=O)(=O)CCC)c2c(N)cccn2c1C(=O)c1ccc(OC)cc1,n,x,u,n,u
Cc1ccc(S(=O)(=O)NC2=C(N3CCN(c4ccccc4F)CC3)C(=O)c3ccccc3C2=O)cc1,n,n[0.501 µM],8.9µM,14µM!,10µM
Cc1ccc(C(=O)Nc2ccc(N3CCCCC3)cc2)cc1,x,x,n,n,x
SMILES,Sfp inh,G9a block,JMJD2A Tudor inh,HP1b chromo inh,BAZ2B inh
COCCN1C(=O)/C(=C/c2ccc(OCc3ccc(C(=O)O)cc3)c(OC)c2)SC1=Nc1ccccc1,n,50µM,u,n,56µM
O=C(N/N=C/c1ccccc1)c1cc[n+]([O-])cc1,n,n,n,n,n
Cc1ccccc1NNC(=O)C(=O)NNc1ccccc1C,n,u,18µM,u,50µM
CC1CCCC(NC(=O)c2ccc(F)c(S(=O)(=O)N3CCOCC3)c2)C1C (configuration not stated),x,n,n,n,n
N#CC(c1cccc(Cl)c1)c1ccc2c(C(F)(F)F)cc(C(F)(F)F)nc2n1 (configuration not stated),n,14µM,28µM,10µM,10µM
O=C(Nc1ccccc1C(=O)N1CCN(c2cccc(Cl)c2)CC1)C1=CSCCO1,n,n,n,n,71µM
